Assay outcomes (PubChem BioAssay)
Most compounds without a hit are left out; they make up all but 17% or so of the library.
ATXN viability – viability counter-screen for ATXN expression inhibitors. S2 cells (HEK-293 line with an ATXN2-luciferase reporter) viability, CellTiter-Fluor protease fluorescence, 24 h. Potency, µM (top dose mostly 56.7 µM), hits mostly cytotoxic. 400,000 tested, 0.49% active. AID 651635; further: nearly all actives have a fitted effect of over 40% in size
TDP1 cell CPT – DT40-hTDP1 cell growth loss with CPT | 420,000 tested, 12% active | chicken DT40 Tdp1-/-;hTDP1 cells + 20 nM CPT, ATP luminescence, 48 h | Potency, µM (highest dose often 46.2 µM), without a hit: top-dose activity change, negative = growth inhibition, usual class: inhibitors | AID 686979; further: on the % scale 0 is the no-effect control and ±100 the full control effect; nearly all actives have a fitted effect of over 55% in size
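Chicken DT40 Tdp1-/- cells complemented with human TDP1, 400 cells/well, exposed to compounds plus 20 nM camptothecin for at least 48 h at 37 C; viability read as ATP content by CellTiter-Glo luminescence.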
TDP1 cell noCPT – qHTS for Inhibitors of human tyrosyl-DNA phosphodiesterase 1 (TDP1): qHTS in cells in absence of CPT; DT40 Tdp1-/- hTDP1 cells, no CPT, ATP luminescence, 48 h; Potency, µM (series often up to 46.2 µM), inactives show at the top dose activity change, negative = growth inhibition, hits mostly inhibitors; 420,000 tested, 15% active; AID 686978, 2013; further: on the % scale 0 is the no-effect control and ±100 the full control effect; nearly all actives have a fitted effect of over 55% in size
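Chicken DT40 Tdp1-/- cells complemented with human TDP1, screened without camptothecin (DMSO vehicle only), 400 cells/well. Compounds pin-transferred, cells incubated at 37 °C for at least 48 hr. Growth read as ATP-dependent luminescence (CellTiter-Glo, 30 min at RT).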
ATXN2 expr inh – ATXN2 expression inhibition. HEK-293 ATXN2-luciferase reporter, luminescence, 24 h. Potency, µM (highest dose often 57 µM), without a hit: at the top dose activity change, negative = inhibition, hits mostly inhibitors. 360,000 tested, 0.72% active; further: on the % scale 0 is the no-effect control and ±100 the full control effect; nearly all actives have a fitted effect of over 55% in size
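qHTS (up to 57 uM final) was run with 24 h compound exposure of reporter cells at 37 °C. Each well was multiplexed: SteadyGlo luminescence measured ATXN2-luciferase expression after a fluorogenic Gly-Phe-AFC viability readout (25 uM final).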
HepG2 tox – kills HepG2 cells in TGF-b inhibitor counter-screen; Potency, µM (doses to about 46.1 µM), for inactives: top-dose activity change, negative = cytotoxicity, usual class: cytotoxic; HepG2 CAGA-GFP viability, ATP luminescence, 18 h; 410,000 tested, 0.76% active; AID 588856
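CellTiter-Glo luminescence gave cytotoxicity after 18 hours at 37 degrees C. The cells were HepG2 CAGA-GFP in 1% FBS DMEM, stimulated with 500 pg/mL TGF-beta after compound addition. %Activity was normalised to no-cell wells (complete cell-killing) and DMSO (no toxicity), and curves were fitted and classified.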
TGFb SMAD3 inh – TGF-b pathway inhibition; HepG2 CAGA-GFP TGF-b/SMAD3 reporter, GFP fluorescence, 18 h; TGF-beta stimulated, 500 pg/mL final; Potency, µM (doses to about 46.1 µM), inactives show at the top dose activity, negative = inhibition, usual class: inhibitors; 410,000 tested, 1.2% active; AID 588855; further: on the % scale 0 is the no-effect control and ±100 the full control effect; nearly all actives have a fitted effect of over 65% in size
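Inhibition was scored as loss of TGF-beta-induced (500 pg/mL final, 18 hours, 37 degrees C) GFP in HEPG2 cells carrying a CAGA-GFP reporter, in DMEM with 1% FBS. Well GFP was summed per cell; Activity was normalised to unstimulated and stimulated DMSO wells, then concentration-response fitting.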
* marks the source's active call; other numbers are inactive results; i = inactive; ? = inconclusive; . = not tested or not shown; [ ] = another dose, or the depositor's remark. The call rests on the fitted dose curve; in most records, active means well fitted curve in the direction sought with a large enough effect; inconclusive means small, poorly fitted or top-dose-only effect, or another doubt; inactive means no such curve, though single readings can be large; an effect the other way counts as inactive or inconclusive. Potency means the concentration at half of the fitted maximal effect.

SMILES	ATXN viability	TDP1 cell CPT	TDP1 cell noCPT	ATXN2 expr inh	HepG2 tox	TGFb SMAD3 inh
Cc1noc(NS(=O)(=O)c2ccc(NC(=O)c3cc(S(=O)(=O)Nc4ccc(F)cc4)ccc3Cl)cc2)c1C	i	-17%	-2%	-11%	6%	-1%
O=C(N/N=C/c1ccc(OCc2ccccc2)cc1)c1ccncc1	i	-26%	-26%	.	-1%	10%
COc1cc(SC)ccc1C(=O)OCC(=O)NC1CC1	i	1%	-1%	-3%	-1%	3%
O=C(O)CCC(CNS(=O)(=O)c1ccccc1)C(F)(F)F (centres undefined)	i	29%	-4%	7%	-2%	4%
CCN(CC)C(=O)C1=C(C)N(Cc2ccc(OC)cc2)C(=O)C(CC(=O)NC2CCCCC2)C1 (centres undefined)	i	2%	-8%	4%	5%	6%
COc1cc(-c2[nH]ncc2CN2CCSCC2)cc(OC)c1OC	i	?	15µM*	38%	-9%	-26%
CS(=O)(=O)c1ccc(C(=O)Nc2ccc(N3CCOCC3)cc2)c(Cl)c1	i	4%	?	-6%	3%	8%
CCOC(=O)[C@]12CCC=C1N(CCC1=CCCCC1)C(=O)[C@H](CC(=O)NCCCCc1ccccc1)C2	?	?	21µM*	-26%	.	.
COc1cc2c(c(O)c1OC)-c1c(cc(OC)c(OC)c1OC)C[C@@H](C)[C@@H](C)C2	?	?	?	2%	-26%	-19%
COc1ccccc1NC(=O)C1=C(C)Nc2nc(SCc3ccccc3)nn2C1c1cccnc1 (centres undefined)	?	21µM*	?	-38%	-13%	0%
O=C(Nc1ccc2c(c1)C(=O)NC2=O)c1cc(Cl)ccc1Cl	i	-1%	4%	3%	-3%	-3%
COc1ccccc1Nc1ccc(C(=O)NC2CCCCC2)cn1	i	?	?	27%	-24%	6%
CC(=O)N1CCCc2cc(S(=O)(=O)N3CCC(N(C)C(C)C)CC3)ccc21	i	-1%	0%	-5%	-7%	-2%
O=C(NCCS(=O)(=O)N1CCCCC1)c1ccc2c(c1)OCO2	i	-2%	-21%	3%	14%	-14%
CCS(=O)(=O)N1CCC(c2nc(-c3ccc(C(F)(F)F)cc3)no2)CC1	i	8.9µM*	14µM*	-19%	-12%	4%
CC(O)CN=c1cc(-c2ccccc2)oc2ccc(Cl)cc12 (centres undefined)	?	?	16µM*	-24%	-49%	?
CCc1c(C(=O)NN2C(=O)C3CCCCC3C2=O)csc1C (centres undefined)	?	-10%	-28%	-6%	1%	5%
CCN(C(=O)CSc1nc2cc(C(=O)OC)ccc2c(=O)n1Cc1ccco1)c1cccc(C)c1	.	21µM*	?	.	-16%	18%
C=C1C=C(C(F)F)n2ncc(C(=O)N3CCN(c4ccccn4)CC3)c2N1	.	-2%	-16%	.	1%	3%
Cc1nc2nc(SCC(=O)NC(C)c3ccccc3)nn2c(C)c1Cc1c(F)cccc1Cl (centres undefined)	i	23µM*	16µM*	-16%	-1%	0%
CCCCn1c(NCc2cc(Cl)ccc2O)nc2ccccc21	i	.	.	-32%	-40%	-23%
COCc1ccc(CN2CCCC(CO)(Cc3cccc(OC)c3)C2)o1 (centres undefined)	i	?	-43%	.	-2%	-17%
NNC(=O)c1cc(-c2ccco2)[nH]n1	i	-17%	-13%	.	-2%	-2%
COc1ccccc1/C=C/C(=O)OCC(=O)Nc1ccc2c(c1)OCCO2	?	2%	4%	.	5%	25%
Cc1ccc(NC(=O)Cn2c(-c3cncs3)nc3ccccc32)cc1Br	i	?	?	-5%	-12%	1%
SMILES	ATXN viability	TDP1 cell CPT	TDP1 cell noCPT	ATXN2 expr inh	HepG2 tox	TGFb SMAD3 inh
Cc1ccc2cc(CN(Cc3ccco3)Cc3nnnn3Cc3ccco3)c(=O)[nH]c2c1	.	?	11µM*	.	-5%	7%
COCCCNC(=S)N1CCC(C(=O)c2ccc3c(c2)OCCO3)CC1	i	?	-26%	0%[11.3 µM]	-1%	-10%
Cc1ccc(S(=O)(=O)N2CCC(=O)N(C(COCc3ccc(Cl)cc3Cl)Cc3ccccc3)CC2)cc1 (centres undefined)	i	?	?	10%	-18%	?
COc1ccc(C(CNC(=O)COc2ccc(F)cc2Cl)N2CCCCC2)cc1 (centres undefined)	?	23µM*	21µM*	-4%	19%	15%
CN(C)S(=O)(=O)c1cccc(NC(=S)NN=C(Cc2ccccc2)Cc2ccccc2)c1	i	5.8µM*	5.2µM*	7%	-23%	-13%
CCOc1ccc(N=C2Sc3nc4ccc(C)cc4cc3CN2CCOC)cc1	i	?	?	-22%	-21%	-14%
Cc1cccc(N=C2Sc3nc4c(C)c(C)ccc4cc3CN2CCN2CCOCC2)c1	i	18µM*	23µM*	-18%	-65%	?
CCn1c(-c2ccccc2)csc1=Nc1ccc(O)cc1	i	?	?	45%	-26%	-27%
CCCC(=O)Nc1nnc([C@H]2C[C@H](O)[C@@H](CO)O2)s1	i	-1%	-2%	1%	-2%	3%
O=C(NCCC1=CCCCC1)c1ccc2c(c1)ncn2-c1cccc(Cl)c1	i	16µM*	15µM*	32%	1%	-22%
COc1ccc(NC(=O)c2ccccc2OCC(=O)Nc2ccc(Br)cc2)cc1	.	?	?	.	2%	-8%
OC(CN1CCN(c2cccc(C(F)(F)F)c2)CC1)c1c[nH]c2ccccc12 (centres undefined)	i	?	23µM*	-3%	-99%	?
CN(C)c1nc(C(N)=O)nc(N2CCOCC2)n1	i	-8%	-28%	-6%	-2%	-2%
CC(=O)c1ccc(N2CCN(C(=O)c3cccs3)C(C)C2)c(F)c1 (centres undefined)	i	?	21µM*	.	-20%	-10%
CSc1cccc(-c2nnc(NC(=O)c3cccc(N4C(=O)CCC4=O)c3)o2)c1	i	0%	-11%	1%	3%	6%
COc1cc([N+](=O)[O-])cc(/C=N/NC(=O)C(C)Nc2ccccc2C)c1O (centres undefined)	i	15µM*	18µM*	?	-12%	-13%
